# Test results as given in PubChem BioAssay (Tox21).
# Inconclusive results are not listed. A number with no mark means an inactive call. Calls come from the whole dose curve.
# Assay: p53 small molecule agonists, cell-based qHTS assay with human liver microsomes (AID 1963577);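 note: p53 response element beta-lactamase reporter cells with liver microsomes plus NADPH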
# Details: HCT-116 p53RE-bla with human liver microsomes, ratio, 16 h; series mostly up to 66 µM; activation: at the top concentration
# Outline: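 Steps: plate p53RE-bla cells, incubate 5 h at 37 C; add compound in DMSO; add microsomes (0.5 mg/mL final) and NADPH (0.5 mg/mL final); incubate 16 h at 37 C; add LiveBLAzer, 2 h RT; read fluorescence.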
# % is set by controls: 0 for no effect and ±100 for the full control effect.
row,SMILES,activation
1,C=CC(=C)CC/C=C(\C)CCC=C(C)C,-0.261% [at 13.5 µM]
2,C[C@H](CCC(=O)O)[C@H]1CC[C@H]2[C@@H]3[C@H](O)C[C@@H]4C[C@H](O)CC[C@]4(C)[C@H]3C[C@H](O)[C@]12C,-1.13% [at 30.3 µM]
3,CC(C)C[P+](C)(CC(C)C)CC(C)C,0.2%
4,CCCCCCCCCCCCCCCCCCN(C)C,1.08% [at 30.3 µM]
5,CCOC(=O)O[C@H](C)OC(=O)c1ccc2c(c1)cc(C(=O)NC1CCN(C(C)C)CC1)n2Cc1cc(-c2ccc(Cl)s2)on1,-10.7%
6,CC(=O)Nc1cccc(C)c1,3.16%
7,O=C(NCCN1CCOCC1)c1ccc(Cl)cc1,-0.966% [at 30.3 µM]
8,CCCCCCCCCCCCCOP(=O)(O)O,0.176%
9,CCCC(C)C,-2.72%
10,Cc1[nH]c(=O)c(C#N)cc1-c1ccc2nccn2c1,-3.81% [at 30.3 µM]
11,CCO,-1.74%
12,CC(=O)Nc1ccc(OCC(O)CNC(C)C)cc1 (stereo not given),-0.61% [at 30.3 µM]
13,O=C(NS(=O)(=O)/C=C/c1ccccc1)c1ccc(F)cc1Cl,1.14%
14,CCOC(=O)CCCCCCCCC(=O)OCC,5.61%
15,CC(C)OC(=O)C(C(=O)OC(C)C)=C1SC=CS1,-2.12% [at 30.3 µM]
16,O=C(CN1CCN(Cc2ccc3c(c2)OCO3)CC1)N1c2ccccc2Sc2ccccc21,4.3% [at 30.3 µM]
17,CC(=O)Oc1ccc(C(C)=O)cc1,0.827%
18,Cc1ccc(C(=O)Oc2ccc(C(O)CNC(C)(C)C)cc2OC(=O)c2ccc(C)cc2)cc1 (stereo not given),-0.978% [at 30.3 µM]
19,Oc1ccc(Cl)c2cccnc12,-10.8% [at 30.3 µM]
20,CCCCCCCC/C=C\CCCCCCCCOCCO,-2%

row,SMILES,activation
1,CC(=O)OC(C)c1ccccc1 (stereo not given),0.289%
2,O=S(=O)(Cl)c1c(Cl)cccc1Cl,1%
3,CCOC(=O)CC1(C)OCC(C)O1 (stereo not given),3.83%
4,C1CC(COCC2CO2)CCC1COCC1CO1 (stereo not given),0.664%
5,CCCCCCCCCCC(=O)O,-1.61%
6,O=C1OCc2ccccc21,0.647%
7,CC1(C)C(=O)N(CO)C(=O)N1CO,0.0137%
8,CCCC(c1cc(C(C)(C)C)c(O)cc1C)c1cc(C(C)(C)C)c(O)cc1C,1.22%
9,O=C(O)CNCC(=O)O,0.261% [at 5.99 µM]
10,CCCS(=O)c1ccc2nc(NC(=O)OC)[nH]c2c1 (stereo not given),-0.964% [at 30.3 µM]
11,O=C(OCc1ccccc1)C(=O)OCc1ccccc1,2.52%
12,C/C=C(\C)C#N,-2.83%
13,Cl[Si](Cl)(c1ccccc1)c1ccccc1,-0.0962%
14,N=C(N)c1ccc(OCCCOc2ccc(C(=N)N)cc2)cc1,5.18% [at 30.3 µM]
15,COC(=O)C(C)O (stereo not given),-0.925%
16,CCc1nccnc1CC,3.14% [at 13.5 µM]
17,C=CC(=O)OCCCCCCCCCC,1.05%
18,CO[Si](CCCNc1ccccc1)(OC)OC,3.46%
19,CCCCCCCCCCCCCCCCOS(=O)(=O)O,-2.87% [at 30.3 µM]
20,CC(C)(c1ccc(Oc2ccc3c(c2)C(=O)OC3=O)cc1)c1ccc(Oc2ccc3c(c2)C(=O)OC3=O)cc1,-2.52%
